PubChem BioAssay (NCATS)
Values joined by “and” are separate entries in the source; they are usually repeats but may differ in a detail not shown here. Identical values can stand only once. Results filed as inconclusive are left out. A call without a number means that no potency is given here. A number with no mark means an inactive call. Active and inactive are the calls of the source. Calls follow the shape of the dose curve; as a rule, active = well fitted curve in the direction sought with a large enough effect; inconclusive = small, poorly fitted or top-dose-only effect, or another doubt; inactive = no such curve, though single readings can be large; an effect the other way counts as inactive or inconclusive.

What was measured:
[1] = target: N-terminal Xaa-Pro-Lys N-methyltransferase 1 (Homo sapiens) (UniProt Q9BV86); assay: qHTS Assay for Inhibitors of N-terminal methyltransferase 1 (NTMT1): LOPAC validation of the NTMT1 SAHH-coupled ThioGlo3 Assay (AID 1347143);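 also: SAH from peptide methylation measured as thiol fluorescence via SAHH coupling and ThioGlo3; nearly all actives have a fitted effect of over 70% in size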; also: potency is read from the fitted curve at half-maximal effect
In short: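 NTMT1 125nM + cpds (various conc.), 1 min RT; add SAM 100uM/SAHH 10uM/ThioGlo3 15uM (addition mix). SAHH-coupled thiol detection, Ex340/Em450, t0 and 30 min RT; signal normalized to background. LOPAC 1280-cpd pilot.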

[2] = tested on: Zika virus NS2B-NS3 protease (unlinked); assay: Optimization of GU AMC qHTS for Zika virus inhibitors: Unlinked NS2B-NS3 protease assay (AID 1347151); also: nearly all actives have a fitted effect of over 80% in size; also: potency is read from the fitted curve at half-maximal effect; as to activity change, negative = inhibition: series mostly up to about 52 µM
In short: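 In this qHTS, compounds acted on 25 nM unlinked Zika NS2B–NS3 in pH 8.0 Tris/Tween buffer. Cleavage of an AMC peptide ran 15 min at room temperature, to about 20% conversion.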

[3] = tested on: Zika virus NS2B-NS3 protease; assay: Primary screen GU AMC qHTS for Zika virus inhibitors (AID 1347154); also: nearly all actives have a fitted effect of over 70% in size
In short: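 Fluorogenic AMC-substrate cleavage by noncovalent NS2B-NS3 protease complex (25 nM, pH 8.0 Tris buffer with Tween 20) followed for 15 minutes at room temperature (~20% conversion). Percent inhibition from ex340/em450 signal change, fitted by 4-parameter Hill equation.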

[4] = qHTS of pediatric cancer cell lines to identify multiple opportunities for drug repurposing: Confirmatory screen for BT-37 cells (AID 1347117); also: potency is read from the fitted curve at half-maximal effect;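 also: viability measured after 48 h of compound exposure; nearly all actives have a fitted effect of over 55% in size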
In short: (§1)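 Cells (500-1,000/well) rested 5 h, then received compounds for 48 h; metabolically active cells were measured by CellTiter-Glo luminescence. Final concentrations spanned up to 46 µM (MIPE, 11-point) or 0.59 nM-46 µM (NPC, 8-point) in primary screens, 11-point in follow-ups.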

[5] = qHTS of pediatric cancer cell lines to identify multiple opportunities for drug repurposing: Confirmatory screen for TC32 cells (AID 1347118);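 also: potency is read from the fitted curve at half-maximal effect; cells exposed to compound for 48 h before the read; nearly all actives have a fitted effect of over 65% in size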
In short: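 Measured quantity: luminescence from CellTiter-Glo, reflecting metabolically active TC32 cells following 48 h of compound. Curves came straight from multi-point titrations, with 8 or 11 points in primary and 11 in confirmatory screening.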

[6] = qHTS of pediatric cancer cell lines to identify multiple opportunities for drug repurposing: Confirmatory screen for MG 63 (6-TG R) cells (AID 1347119); also: nearly all actives have a fitted effect of over 55% in size; also: potency is read from the fitted curve at half-maximal effect
In short: as §1

[7] = qHTS of pediatric cancer cell lines to identify multiple opportunities for drug repurposing: Confirmatory screen for U-2 OS cells (AID 1347122); conditions: outcome: dose series up to 45.9 µM; also: nearly all actives have a fitted effect of over 65% in size
In short: as §1

[8] = qHTS of pediatric cancer cell lines to identify multiple opportunities for drug repurposing: Confirmatory screen for Rh41 cells (AID 1347123);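 also: 48 h compound exposure; nearly all actives have a fitted effect of over 60% in size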
In short: as §1

[9] = qHTS of pediatric cancer cell lines to identify multiple opportunities for drug repurposing: Confirmatory screen for RD cells (AID 1347124);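 also: cells exposed to compound for 48 h before viability readout; nearly all actives have a fitted effect of over 65% in size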; also: potency is read from the fitted curve at half-maximal effect
In short: as §1

[10] = qHTS of pediatric cancer cell lines to identify multiple opportunities for drug repurposing: Confirmatory screen for Rh18 cells (AID 1347125); also: nearly all actives have a fitted effect of over 55% in size
In short: as §1

[11] = qHTS of pediatric cancer cell lines to identify multiple opportunities for drug repurposing: Confirmatory screen for Rh30 cells (AID 1347126); also: nearly all actives have a fitted effect of over 55% in size
In short: as §1

[12] = qHTS of pediatric cancer cell lines to identify multiple opportunities for drug repurposing: Confirmatory screen for Saos-2 cells (AID 1347127); also: nearly all actives have a fitted effect of over 60% in size
In short: as §1

[13] = qHTS of pediatric cancer cell lines to identify multiple opportunities for drug repurposing: Confirmatory screen for SK-N-SH cells (AID 1347129);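 also: cells exposed to compound for 48 h before viability read; nearly all actives have a fitted effect of over 60% in size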
In short: as §1

[14] = qHTS of pediatric cancer cell lines to identify multiple opportunities for drug repurposing: Confirmatory screen for control Hh wild type fibroblast cells (AID 1347121); also: nearly all actives have a fitted effect of over 70% in size
In short: as §1

[15] = tested on: Zika virus NS2B-NS3 protease (unlinked complex); assay: Primary screen GU Rhodamine qHTS for Zika virus inhibitors: Unlinked NS2B-NS3 protease assay (AID 1347159); also: nearly all actives have a fitted effect of over 60% in size
In short: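 Unlinked NS2B/NS3, 25 nM; Rhod110 peptide, 1.5 microM; compounds, up to 114 microM. Reaction run 15 min at RT in 10 mM Tris-HCl pH 8.0, 0.01% Tween 20; kinetic fluorescence change fitted with a 4-parameter Hill model.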

Sequence of N-terminal Xaa-Pro-Lys N-methyltransferase 1 (Homo sapiens) (Q9BV86 whole entry, looked up): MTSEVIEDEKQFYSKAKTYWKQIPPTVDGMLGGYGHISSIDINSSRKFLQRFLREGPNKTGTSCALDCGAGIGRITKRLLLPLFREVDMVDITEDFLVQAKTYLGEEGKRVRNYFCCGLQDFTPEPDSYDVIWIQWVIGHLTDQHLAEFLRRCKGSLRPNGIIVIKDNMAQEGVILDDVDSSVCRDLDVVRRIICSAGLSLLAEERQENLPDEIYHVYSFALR

Structure (SMILES): CC(C)c1c(C(=O)Nc2ccccc2)c(-c2ccccc2)c(-c2ccc(F)cc2)n1CC[C@@H](O)C[C@@H](O)CC(=O)O
- Potency [1]: inactive
- Potency [2]: inactive
- Potency [3]: inactive

Structure (SMILES): CCN(CC)CCOC(=O)C1(C2CCCCC2)CCCCC1
- Potency [1]: inactive
- Potency [2]: inactive
- Potency [3]: inactive

Structure (SMILES): NC(N)=NCCC[C@H](N)C(=O)O
- Potency [1]: inactive
- Potency [2]: inactive
- Potency [3]: inactive

Structure (SMILES): CNCCC(Oc1ccc(C(F)(F)F)cc1)c1ccccc1 (centres undefined)
- Potency [1]: inactive
- Potency [2]: inactive
- Potency [3]: inactive

Structure (SMILES): O=c1cc[nH]c(=S)[nH]1
- Potency [4]: inactive
- Potency [5]: 9.27 µM (active)
- Potency [6]: inactive
- outcome [7]: inactive
- outcome [8]: inactive
- Potency [9]: inactive
- outcome [10]: inactive
- outcome [11]: inactive
- outcome [12]: inactive
- outcome [13]: inactive
- Potency [3]: inactive

Structure (SMILES): O=C1NC(=O)[C@@]2(CCOc3ccc(F)cc32)N1
- Potency [1]: inactive
- Potency [2]: inactive
- Potency [3]: inactive

Structure (SMILES): OCc1cc(C(O)CNCCCCCCOCCCCc2ccccc2)ccc1O (centres undefined)
- Potency [1]: 56.2 µM (active)
- Potency [2]: 26.7 µM (active)

Structure (SMILES): O=C(O)CN1C(=O)c2cccc3cccc(c23)C1=O
- Potency [4]: 18.5 µM (active)
- Potency [5]: 3.29 µM (active)
- Potency [6]: 20.8 µM (active)
- outcome [14]: inactive
- outcome [7]: inactive
- outcome [8]: inactive
- Potency [9]: 3.69 µM (active)
- outcome [12]: inactive
- outcome [13]: inactive
- Potency [3]: inactive

Structure (SMILES): COCCOC(=O)C1=C(C)NC(C)=C(C(=O)OC/C=C/c2ccccc2)C1c1cccc([N+](=O)[O-])c1 (centres undefined)
- Potency [1]: inactive
- Potency [2]: inactive
- Potency [3]: inactive

Structure (SMILES): Cc1ccc2nc(N)[nH]c(=O)c2c1Sc1ccncc1
- Potency [5]: 3.29 µM (active)
- outcome [7]: inactive
- Potency [9]: inactive
- outcome [10]: inactive
- outcome [11]: inactive
- Potency [3]: inactive
- Potency [15]: inactive

Structure (SMILES): N=c1c[n+](N2CCOCC2)[n-]o1
- Potency [1]: 44.7 µM (active) and 50.1 µM (active)
- Potency [2]: inactive

Structure (SMILES): CN(C)CCOC(C)(c1ccccc1)c1ccccn1 (centres undefined)
- Potency [1]: inactive
- Potency [2]: inactive
- Potency [3]: inactive

Structure (SMILES): C[C@]12CC[C@@H]3c4ccc(O)cc4CC[C@H]3[C@@H]1CCC2=O
- Potency [1]: inactive
- Potency [2]: inactive
- Potency [3]: inactive

Structure (SMILES): NC(=O)c1ncn([C@@H]2O[C@H](CO)[C@@H](O)[C@H]2O)n1
- Potency [1]: inactive
- Potency [2]: inactive
- Potency [3]: inactive

Structure (SMILES): CCCCC/C(C=O)=C\c1ccccc1
- Potency [4]: 14.7 µM (active)
- Potency [5]: 6.57 µM (active)
- Potency [6]: inactive
- outcome [14]: inactive
- outcome [7]: inactive
- Potency [9]: inactive
- Potency [3]: inactive

Structure (SMILES): COc1ccc(Cl)cc1C(=O)NCCc1ccc(S(=O)(=O)NC(=O)NC2CCCCC2)cc1
- Potency [1]: inactive
- Potency [2]: inactive
- Potency [3]: inactive

Structure (SMILES): CC[C@H]1CN2CCc3cc(OC)c(OC)cc3[C@@H]2C[C@@H]1C[C@H]1NCCc2cc(OC)c(OC)cc21
- Potency [1]: inactive
- Potency [2]: inactive
- Potency [3]: inactive

Structure (SMILES): CC(C)(C)c1onc(OCP(=O)(O)O)c1CC(N)C(=O)O (centres undefined)
- Potency [1]: inactive
- Potency [2]: inactive

Structure (SMILES): CSc1ccc2c(c1)N(CCC1CCCCN1C)c1ccccc1S2 (centres undefined)
- Potency [1]: 44.7 µM (active)
- Potency [2]: inactive
- Potency [3]: inactive

Structure (SMILES): CCCn1cnc2c1c(=O)n(CCCCC(C)=O)c(=O)n2C
- Potency [1]: inactive
- Potency [2]: inactive
- Potency [3]: inactive

Structure (SMILES): C[C@H]1O[C@@H](n2cc(F)c(=O)[nH]c2=O)[C@H](O)[C@@H]1O
- Potency [1]: inactive
- Potency [2]: inactive
- Potency [3]: inactive

Structure (SMILES): CC(C)C(=O)c1c(C(C)C)nn2ccccc12
- Potency [1]: inactive
- Potency [2]: inactive
- Potency [3]: inactive

Structure (SMILES): CN(C)CCC=C1c2ccccc2CCc2ccccc21
- Potency [1]: inactive
- Potency [2]: inactive
- Potency [3]: inactive

Structure (SMILES): Nc1ncnc2c1ncn2[C@@H]1O[C@H](CO)[C@@H](O)[C@H]1O
- Potency [2]: inactive
- Potency [3]: inactive

Structure (SMILES): O=C(O)[C@H](O)c1ccccc1
- Potency [3]: inactive

Structure (SMILES): Cc1cc(N)c2ccccc2[n+]1CCCCCCCCCC[n+]1c(C)cc(N)c2ccccc21
- Potency [1]: 39.8 µM (active)
- Potency [2]: 23.8 µM (active)
- Potency [15]: inactive

Structure (SMILES): CC1=C(/C=C/C(C)=C/C=C/C(C)=C/C(=O)O)C(C)(C)CCC1
- Potency [2]: inactive
- Potency [3]: inactive

Structure (SMILES): Oc1cn2c(n1)Nc1ccc(Cl)c(Cl)c1C2
- Potency [3]: inactive

Structure (SMILES): O=C1O[C@H](CO)[C@@H](O)[C@H](O)[C@H]1O
- Potency [3]: inactive

Structure (SMILES): O=C(O)c1ccccc1-c1ccc(C(F)(F)F)cc1
- Potency [3]: inactive

Structure (SMILES): Nc1ccc(S(=O)(=O)Nc2ccc(Cl)nn2)cc1
- Potency [3]: inactive

Structure (SMILES): O=C(Oc1ccccc1C(=O)O)c1ccccc1O
- Potency [3]: inactive

Structure (SMILES): CCN(CC)C(C)CN1c2ccccc2Sc2ccccc21 (centres undefined)
- Potency [1]: 25.1 µM (active)
- Potency [3]: inactive

Structure (SMILES): CN1CCN(C2Cc3ccccc3Sc3ccc(Cl)cc32)CC1 (centres undefined)
- Potency [2]: inactive
- Potency [3]: inactive

Structure (SMILES): CCN(CC)CCCC(C)Nc1c2ccc(Cl)cc2nc2ccc(OC)cc12 (centres undefined)
- Potency [1]: 39.8 µM (active)
- Potency [2]: 23.8 µM (active)
- Potency [15]: inactive

Structure (SMILES): CC(C)(C(=O)O)c1ccc(C(O)CCCN2CCC(C(O)(c3ccccc3)c3ccccc3)CC2)cc1 (centres undefined)
- Potency [1]: inactive
- Potency [2]: inactive
- Potency [3]: inactive
- Potency [15]: inactive

Structure (SMILES): C/C(=C(\CCOP(=O)(O)O)SC(=O)c1ccccc1)N(C=O)Cc1cnc(C)nc1N
- activity change, negative = inhibition [3]: 0.0847% [at 4.99 µM]
